Results from PubChem BioAssay (NCATS).
Records with an inconclusive call do not appear. Where a call stands in place of a potency, no number is given. Activity calls are given as the source filed them. Calls follow the shape of the dose curve; as a rule, active = well fitted curve in the direction sought with a large enough effect; inconclusive = small, poorly fitted or top-dose-only effect, or another doubt; inactive = no such curve, though single readings can be large; an effect the other way counts as inactive or inconclusive.

What was measured:
[1] = MultiTox-Fluor Cytotoxicity Assay - LYMP1-002 - Dead Cells (AID 960); also: nearly all actives have a fitted effect of over 60% in size; also: potency is read from the fitted curve at half-maximal effect
Procedure, shortened: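 Cells were plated, rested 5 hr, then treated with compound dilution series for 16 hr at 37 C. After adding substrate reagent and 60 min at room temperature, dead-cell protease fluorescence gave concentration-response curves fitted by the Hill equation.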

[2] = MultiTox-Fluor Cytotoxicity Assay - LYMP1-003 - Dead Cells (AID 961);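 also: cells exposed to compound for 16 h at 37 °C; nearly all actives have a fitted effect of over 70% in size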
Procedure, shortened: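 LYMP1-003 lymphoblastoid, 2500 cells/well, 5 hr settle then 16 hr cpd at 37 C; MultiTox-Fluor reagent 60 min RT; Ex/Em 485/520 dead-cell signal; norm. DMSO = 0%, 15 uM tetraoctylammonium bromide = 100%; Hill AC50.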

[3] = MultiTox-Fluor Cytotoxicity Assay - LYMP1-003 - Live Cells (AID 962);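 also: cells exposed to compound for 16 hours at 37 °C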; also: potency is read from the fitted curve at half-maximal effect
Procedure, shortened: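 Acute cytotoxicity is scored as a drop in live-cell protease activity in human lymphoblastoid LYMP1-003 cells after 16 hr compound exposure at 37 C. AC50 values come from Hill-equation modelling of concentration-response data.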

[4] = Cell Viability - LYMP1-003 - Assay at 24 hr (AID 963); also: potency is read from the fitted curve at half-maximal effect
Procedure, shortened: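 Cytotoxicity is scored as a concentration-dependent fall in ATP-linked luciferase signal in human lymphoblastoid LYMP1-003 cells treated 24 hr at 37 C in complete culture medium.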

[5] = Cell Viability - LYMP1-003 - Assay at 40 hr (AID 964); also: nearly all actives have a fitted effect of over 60% in size; also: potency is read from the fitted curve at half-maximal effect
Procedure, shortened: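 Luminescent ATP signal (CellTiter-Glo) served as the viability read-out after 40 hr compound treatment of human lymphoblastoid LYMP1-003 cells at 37 C. Decreases in ATP were fitted with the Hill equation to give AC50.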

[6] = Cell Viability - LYMP2-003 (AID 965);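 also: cells exposed to compounds for 24 h before reading; nearly all actives have a fitted effect of over 50% in size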; also: potency is read from the fitted curve at half-maximal effect
Procedure, shortened: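 Human lymphoblastoid LYMP2-003 cells, 2500/well, exposed to compounds for 24 h at 37 C in complete medium. Viability read as intracellular ATP by CellTiter-Glo luminescence; AC50 from Hill-equation fits of qHTS concentration-response data.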

[7] = Cell Viability - LYMP2-004 (AID 966); also: nearly all actives have a fitted effect of over 65% in size; also: potency is read from the fitted curve at half-maximal effect
Procedure, shortened: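 qHTS cytotoxicity: human lymphoblastoid line, 24 hr compound treatment, 37 C, complete medium. Viability read as cellular ATP via luciferase luminescence; tetraoctylammonium bromide served as positive control.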

[8] = Cell Viability - LYMP2-005 (AID 967); also: potency is read from the fitted curve at half-maximal effect
Procedure, shortened: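 Human lymphoblastoid LYMP2-005 cells, 2,500 per well in complete medium, rested 5 h at 37C then compound-treated 24 h at 37C. Intracellular ATP read by CellTiter-Glo luminescence after 30 min at room temperature; AC50 from Hill-equation fits of concentration-response data.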

[9] = Cell Viability - LYMP2-009 (AID 968); also: nearly all actives have a fitted effect of over 55% in size; also: potency is read from the fitted curve at half-maximal effect
[10] = Cell Viability - LYMP2-011 (AID 969); also: nearly all actives have a fitted effect of over 60% in size; also: potency is read from the fitted curve at half-maximal effect
Procedure, shortened: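 In this qHTS cytotoxicity format, compounds are tested across concentrations on human lymphoblastoid cells in complete medium for 24 hours at 37 C. Viability is taken as cellular ATP measured by luciferase luminescence.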

[11] = Cell Viability - LYMP2-013 (AID 970); also: nearly all actives have a fitted effect of over 55% in size; also: potency is read from the fitted curve at half-maximal effect
Procedure, shortened: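 Cytotoxicity is scored as a concentration-dependent drop in intracellular ATP in human lymphoblastoid cells after 24 hr compound exposure at 37 C. ATP is quantified by luciferase luminescence, and AC50 values come from Hill-equation modeling.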

[12] = Cell Viability - LYMP2-015 (AID 971); also: nearly all actives have a fitted effect of over 55% in size; also: potency is read from the fitted curve at half-maximal effect
Procedure, shortened: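 Cells are seeded at 2500 per well and incubated 5 hr at 37 C. Compounds are added across a concentration series for 24 hr at 37 C. CellTiter-Glo is added, and luminescence is read after 30 min at room temperature.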

[13] = Cell Viability - LYMP2-019 (AID 973); also: nearly all actives have a fitted effect of over 55% in size; also: potency is read from the fitted curve at half-maximal effect
Procedure, shortened: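 Cytotoxicity is scored as a concentration-dependent drop in cellular ATP after cells (2500/well) receive compound for 24 hr at 37 C. Tetraoctylammonium bromide serves as positive control.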

[14] = Cell Viability - LYMP2-021 (AID 974); also: potency is read from the fitted curve at half-maximal effect
Procedure, shortened: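 Loss of cellular ATP, measured with a luciferase-based CellTiter-Glo readout, serves as the toxicity signal in human lymphoblastoid cells treated for 24 hours at 37 C. Potency is reported as AC50 from a standard Hill model.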

[15] = Cell Viability - LYMP2-023 (AID 975); also: nearly all actives have a fitted effect of over 55% in size; also: potency is read from the fitted curve at half-maximal effect
Procedure, shortened: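 Steps: seed 2500 human lymphoblastoid cells per well, incubate 5 hr at 37 C, add compound for 24 hr at 37 C, add CellTiter-Glo, hold 30 min at room temperature, read luminescence. AC50 derived by Hill modelling.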

[16] = Cell Viability - LYMP2-025 (AID 976); also: potency is read from the fitted curve at half-maximal effect
Procedure, shortened: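 Acute cytotoxicity is scored as a concentration-dependent fall in intracellular ATP, measured by luciferase luminescence, in human lymphoblastoid LYMP2-025 cells exposed to compound for 24 hours at 37 C. AC50 values come from standard Hill fits.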

[17] = Cell Viability - LYMP2-002 (AID 977);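 also: compound exposure lasted 24 h at 37 °C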; also: potency is read from the fitted curve at half-maximal effect
Procedure, shortened: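 Human lymphoblastoid cells (2500/well) in complete medium were preincubated 5 hr at 37 C, then exposed to compounds for 24 hr at 37 C. Intracellular ATP was read by CellTiter-Glo luminescence; AC50 came from Hill-equation concentration-response fits.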

[18] = Cell Viability - LYMP2-006 (AID 978); also: nearly all actives have a fitted effect of over 60% in size; also: potency is read from the fitted curve at half-maximal effect
Procedure, shortened: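 Human lymphoblastoid cells (LYMP2-006), 2500/well in complete medium, were treated with compound for 24 hr at 37 C. Cellular ATP was read by CellTiter-Glo luminescence after 30 min, and AC50 values came from Hill-equation fits of concentration-response data.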

[19] = Cell Viability - LYMP2-007 (AID 979); also: potency is read from the fitted curve at half-maximal effect
Procedure, shortened: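 Cells are seeded at 2500 per well and rested 5 hr. Compounds are then added over a concentration series for 24 hr at 37 C. CellTiter-Glo is added for 30 min at room temperature before luminescence reading.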

[20] = Cell Viability - LYMP2-008 (AID 980); also: nearly all actives have a fitted effect of over 60% in size; also: potency is read from the fitted curve at half-maximal effect
Procedure, shortened: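 Cells seeded at 2500/well and rested 5 hr at 37 C; compounds added over a concentration range and incubated 24 hr at 37 C; CellTiter-Glo added, 30 min at room temperature; luminescence read and AC50 fitted with Hill model.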

SMILES | Potency [1] | outcome [2] | Potency [3] | Potency [4] | Potency [5] | Potency [6] | Potency [7] | Potency [8] | Potency [9] | Potency [10] | Potency [11] | Potency [12] | Potency [13] | Potency [14] | Potency [15] | Potency [16] | Potency [17] | Potency [18] | Potency [19] | Potency [20]
C[C@]12C=CC(=O)C=C1CC[C@@H]1[C@@H]2C(=O)C[C@@]2(C)[C@H]1CC[C@]2(O)C(=O)CO | inactive | inactive | inactive | inactive | inactive | inactive | inactive | inactive | inactive | inactive | inactive | inactive | inactive | inactive | inactive | inactive | inactive | inactive | inactive | inactive
O=C(N[C@H](CO)[C@H](O)c1ccc([N+](=O)[O-])cc1)C(Cl)Cl | inactive | inactive | inactive | inactive | inactive | inactive | inactive | inactive | inactive | inactive | inactive | inactive | inactive | inactive | inactive | inactive | inactive | inactive | inactive | inactive
CC[C@H](C)C(=O)O[C@H]1C[C@@H](C)C=C2C=C[C@H](C)[C@H](CC[C@@H]3C[C@@H](O)CC(=O)O3)[C@H]21 | – | inactive | inactive | inactive | – | – | – | – | inactive | inactive | inactive | inactive | inactive | inactive | inactive | inactive | inactive | – | inactive | inactive
Cc1nnc(NS(=O)(=O)c2ccc(N)cc2)s1 | inactive | inactive | inactive | inactive | inactive | inactive | inactive | inactive | inactive | inactive | inactive | inactive | inactive | inactive | inactive | inactive | inactive | inactive | inactive | inactive
Cc1ncc([N+](=O)[O-])n1CCO | inactive | inactive | inactive | inactive | inactive | inactive | inactive | inactive | inactive | inactive | inactive | inactive | inactive | inactive | inactive | inactive | inactive | inactive | inactive | inactive
NC(N)=NC(N)=NCCc1ccccc1 | inactive | inactive | inactive | inactive | inactive | inactive | – | – | inactive | inactive | inactive | – | – | inactive | inactive | inactive | inactive | inactive | inactive | inactive
Cc1cc(NS(=O)(=O)c2ccc(N)cc2)no1 | inactive | inactive | inactive | inactive | inactive | inactive | inactive | inactive | inactive | inactive | inactive | inactive | inactive | inactive | inactive | inactive | inactive | inactive | inactive | inactive
Cc1ccnc2c1NC(=O)c1cccnc1N2C1CC1 | inactive | inactive | inactive | inactive | inactive | inactive | inactive | inactive | inactive | inactive | inactive | inactive | inactive | inactive | inactive | inactive | inactive | inactive | inactive | inactive
COc1ccc2cc3[n+](cc2c1OC)CCc1cc2c(cc1-3)OCO2 | – | inactive | inactive | inactive | – | inactive | inactive | – | – | inactive | – | – | – | – | inactive | inactive | inactive | – | – | –
NNC(=O)c1ccncc1 | inactive | inactive | inactive | inactive | inactive | inactive | inactive | inactive | inactive | inactive | inactive | inactive | inactive | inactive | inactive | inactive | inactive | inactive | inactive | inactive
Cc1noc(NS(=O)(=O)c2ccc(N)cc2)c1C | inactive | inactive | inactive | inactive | inactive | inactive | inactive | inactive | inactive | inactive | inactive | inactive | inactive | inactive | inactive | inactive | inactive | inactive | inactive | inactive
O=C(O)c1cc(=O)[nH]c(=O)[nH]1 | inactive | inactive | inactive | inactive | inactive | inactive | inactive | inactive | inactive | inactive | inactive | inactive | inactive | inactive | inactive | inactive | inactive | inactive | inactive | inactive
CC(=O)[C@H]1CC[C@H]2[C@@H]3CCC4=CC(=O)CC[C@]4(C)[C@H]3CC[C@]12C | 15.8 µM (active) | – | inactive | – | – | – | – | – | – | – | – | – | – | – | – | – | – | inactive | – | –
CN(C)c1ccc(C(=C2C=CC(=[N+](C)C)C=C2)c2ccc(N(C)C)cc2)cc1 | 3.98 µM (active) | – | 15.8 µM (active) | 7.94 µM (active) | 2.51 µM (active) | 3.16 µM (active) | 1.58 µM (active) | 2.51 µM (active) | 2.51 µM (active) | 2.51 µM (active) | 3.98 µM (active) | 2.51 µM (active) | 3.16 µM (active) | 2.51 µM (active) | 3.16 µM (active) | 6.31 µM (active) | 2.51 µM (active) | 3.16 µM (active) | 2.51 µM (active) | 2 µM (active)
N=C(N)c1ccc(OCCCCCOc2ccc(C(=N)N)cc2)cc1 | inactive | inactive | inactive | inactive | 39.8 µM (active) | inactive | inactive | – | inactive | – | – | – | – | – | inactive | inactive | – | – | 39.8 µM (active) | –
CCc1cc(C(N)=S)ccn1 | inactive | inactive | inactive | inactive | inactive | inactive | inactive | inactive | inactive | inactive | inactive | inactive | inactive | inactive | inactive | inactive | inactive | inactive | inactive | inactive
CC1=NN(c2ccccc2)C(=O)C1 | inactive | inactive | inactive | inactive | inactive | inactive | inactive | inactive | inactive | inactive | inactive | inactive | inactive | inactive | inactive | inactive | inactive | inactive | inactive | inactive
